Measurements published in PubChem BioAssay (NCI).
Compounds without any hit were thinned out: in the full panel of roughly 79,000, 15% have a hit. A number with no mark means an inactive call. Calls of active or inactive are those of the source. No stated cut-off is given here; in the data, active means growth inhibition above about 70%; inactive means the rest.

Experiment: NCI Yeast Anticancer Drug Screen. Data for the mec2-1 strain (AID 157)
Conditions: S. cerevisiae mec2-1 strain, at 50.0 µM (retest, dose inferred, filed as 5.0), stronger effect = higher value
Outline: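 Cells of the genetically defined mec2-1 yeast strain are incubated with test compound. Inhibition of growth is calculated against vehicle-treated controls.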

Row | SMILES | growth inhibition
1 | O=[N+]([O-])c1cc(Cl)cc2c1nc(NCCO)c1ccccc12 | 67%
2 | c1ccc2nc3ccccc3nc2c1 | 36%
3 | Cc1cc(O)ccc1SC#N | 32%
4 | CC1=C(C(=O)NCc2ccccc2)C(c2ccccc2O)C(C(=O)NCc2ccccc2)=C(C)N1 | 17%
5 | Cc1occc1C(=S)Nc1ccc(Cl)c(COC(C)(C)C)c1 | 74% (active)
6 | CCN(CC)CCOc1c(I)cc(I)cc1I | 98% (active)
7 | CCc1c(C(=O)OC)c(C(=O)OC)c(-c2ccccc2)n1CCn1c(CC)c(C(=O)OC)c(C(=O)OC)c1-c1ccccc1 | 64%
8 | O=C1/C(=C/c2ccc(Cl)cc2)CSC/C1=C\c1ccc(Cl)cc1 | 37%
9 | COc1ccc(C2COc3cc(O)c(O)cc3C2)cc1OC (centres undefined) | 81% (active)
10 | O=C1c2ccccc2C(=O)c2c1cc(O)c(O)c2O | 92% (active)
11 | COc1cc[c]([Sn]([O][Sn]([Cl])([c]2ccc(OC)cc2)[c]2ccc(OC)cc2)[c]2ccc(OC)cc2)cc1 | 86% (active)
12 | O=C(N/C(=C\c1ccc(/C=C(\NC(=O)c2ccccc2)c2nc3ccccc3s2)cc1)c1nc2ccccc2s1)c1ccccc1 | 32%
13 | Cn1c(=O)cc[nH]c1=O | -1%
14 | CCOC(=O)C1=C(c2ccccc2)SC(c2ccccc2)N(C(C)C)C1=O (centres undefined) | 51%
15 | S=C1NC2=C(CSC/C2=C\c2cccc(Br)c2)C(c2cccc(Br)c2)N1 (centres undefined) | 98% (active)
16 | c1ccc2[nH]c(CN(CCN(Cc3nc4ccccc4[nH]3)Cc3nc4ccccc4[nH]3)Cc3nc4ccccc4[nH]3)nc2c1 | 97% (active)
17 | O=[N+]([O-])c1ccc(NC(=S)N/N=C(\c2ccccc2)c2ccccn2)cc1 | 79% (active)
18 | O=C(NCCl)Nc1ccccc1 | 82% (active)
19 | O=Cc1[nH]c(=S)[nH]c(=O)c1CCCc1ccccc1 | 90% (active)
20 | CCCC/C=C(/CCCCOCOCCOC)[Si](C)(C)C | -2%

Same assay, conditions: S. cerevisiae mec2-1 strain, at 50.0 µM, stronger effect = higher value

Row | SMILES | growth inhibition
21 | Cc1ccc(-n2c(CSc3ccc(Cl)cc3)nnc2SCc2nc3ccccc3[nH]2)cc1 | 73.1% (active)
22 | CC(=O)Nc1cccc(C(=O)O)c1 | 0%
23 | COc1ccc2c(c1)CCCN2CCCCCCCCCN1CCCCC1 | 57.9%
24 | CN(C)C(=O)/N=c1\ss/c(=N\C(=S)N(C)C)n1-c1ccccc1 | 45.8%
25 | Clc1ccc(-c2nnc(-c3ccccn3)o2)c(Cl)c1 | 28.1%
26 | CC(O)CC(O)CC1CCCO1 (centres undefined) | 35.6%
27 | CC[C@]1(O)C[C@H]2[C@@H]3CCc4cc(OC)ccc4[C@H]3CC[C@]2(C)[C@H]1O | 48.5%
28 | CCCCCCCCCCCCCCCCCCOS(=O)(=O)O (tested in a mixture with another compound) | 56.6%
29 | C/C(=N\NC(=S)N1CCCC1)c1nc2ncccc2[nH]1 | 84.8% (active)
30 | CC(C)(C)C1=NN=C2c3ccccc3C(=O)C21 (centres undefined) | 9.45%
31 | O=C(O)c1ccc(N=CC2CO2)cc1 (centres undefined) | 0.45%
32 | CCC1(C)C(C#N)(C#N)C1(C#N)C#N | 92.6% (active)
33 | COc1ccc(N(C)Sc2ccccc2)cc1 | 49.1%
34 | C/C(CCn1[nH]c(=O)ccc1=O)=N\NS(=O)(=O)c1ccc(C)cc1 | 4.6%
35 | CCC[n+]1ccc(/C=N\NC(N)=S)c2ccccc21 | -16.4%
36 | O=S1CCS(=O)C1c1ccccc1 (centres undefined) | 61%
37 | NC(=O)c1c(Cl)nc2n1CCS2 | -17.4%
38 | CC(C)S(=O)(=O)ON1C(=O)c2ccc(N(C)C)cc2C1=O | 81.8% (active)
39 | C=Cc1cc(=O)oc2cc(OC)ccc12 | 86.2% (active)
40 | O=[N+]([O-])c1cc(Cl)cc2c1nc(NCCO)c1ccccc12 | 45.2%

Row | SMILES | growth inhibition
41 | c1ccc2nc3ccccc3nc2c1 | 41.2%
42 | Cc1cc(O)ccc1SC#N | 80% (active)
43 | CC1=C(C(=O)NCc2ccccc2)C(c2ccccc2O)C(C(=O)NCc2ccccc2)=C(C)N1 | 85% (active)
44 | Cc1occc1C(=S)Nc1ccc(Cl)c(COC(C)(C)C)c1 | 84.3% (active)
45 | CCN(CC)CCOc1c(I)cc(I)cc1I | 82.4% (active)
46 | CCc1c(C(=O)OC)c(C(=O)OC)c(-c2ccccc2)n1CCn1c(CC)c(C(=O)OC)c(C(=O)OC)c1-c1ccccc1 | 38.2%
47 | O=C1/C(=C/c2ccc(Cl)cc2)CSC/C1=C\c1ccc(Cl)cc1 | 4%
48 | COc1ccc(C2COc3cc(O)c(O)cc3C2)cc1OC (centres undefined) | 72.2% (active)
49 | O=C1c2ccccc2C(=O)c2c1cc(O)c(O)c2O | 77.5% (active)
50 | COc1cc[c]([Sn]([O][Sn]([Cl])([c]2ccc(OC)cc2)[c]2ccc(OC)cc2)[c]2ccc(OC)cc2)cc1 | 32.9%
51 | O=C(N/C(=C\c1ccc(/C=C(\NC(=O)c2ccccc2)c2nc3ccccc3s2)cc1)c1nc2ccccc2s1)c1ccccc1 | 87.5% (active)
52 | Cn1c(=O)cc[nH]c1=O | 3.9%
53 | CCOC(=O)C1=C(c2ccccc2)SC(c2ccccc2)N(C(C)C)C1=O (centres undefined) | 88% (active)
54 | S=C1NC2=C(CSC/C2=C\c2cccc(Br)c2)C(c2cccc(Br)c2)N1 (centres undefined) | 94.3% (active)
55 | c1ccc2[nH]c(CN(CCN(Cc3nc4ccccc4[nH]3)Cc3nc4ccccc4[nH]3)Cc3nc4ccccc4[nH]3)nc2c1 | 91.5% (active)
56 | O=[N+]([O-])c1ccc(NC(=S)N/N=C(\c2ccccc2)c2ccccn2)cc1 | 66.2%
57 | O=C(NCCl)Nc1ccccc1 | 62.8%
58 | O=Cc1[nH]c(=S)[nH]c(=O)c1CCCc1ccccc1 | 78.2% (active)
59 | CCCC/C=C(/CCCCOCOCCOC)[Si](C)(C)C | -1.8%
